Test results: PubChem BioAssay (NCI)
This is part of a sample that, as a whole, favours compounds with a hit. Of some 83,000 tested, about 20% had one in any assay.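 Growth was measured after 48 h exposure to one concentration of compound in 96-well plates. Values under 10 count as active.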 Active and inactive are the calls of the source.

What follows are molecules tested on MDA-MB-468 breast (assay: NCI-60 one-dose screen, 48 h (100 = growth as untreated, 0 = no growth, -100 = all killed)). Settings: 10 µM unless noted.
With `COc1ccc(-n2nnc(C(=O)NCCc3c[nH]c4ccc(F)cc34)c2C)cc1` the growth was 109% (inactive).
`CN(C)c1ccc(/C=N\NC(=O)c2ccc3nc(-c4ccc(Cl)cc4)[nH]c3c2)cc1` was tested, and the growth was 76.1% (inactive).
In the case of `CCNC(=O)N1CCc2c(Cl)c3c(c(OC)c2[C@@H]1[C@H]1OCc2c1ccc(OC)c2OC)OCCO3`, the growth is reported as -8.07% (active).
With `CCCCCCCCCCCCCC[n+]1ccc2c(C)c3c(c(C)c2c1)c1cc(O)ccc1n3CC` the growth was -63.6% (active).
In the case of `COc1ccc(C/C(C)=C(/c2ccc(OCCN(C)C)cc2)c2ccc(OC(=O)NCc3ccccc3)cc2)cc1`, the growth is reported as 67.6% (inactive).
For `COc1ccc(CN(c2ccc(C)cc2)C2OC(=O)c3ccccc32)cc1OC` (configuration not stated), the growth was 90.2% (inactive).
For `NS(=O)(=O)c1cccc(Nc2nc(SCC(=O)c3ccc(Br)cc3)nc3ccccc23)c1`, the growth was 61.3% (inactive).
